Test results published in PubChem BioAssay AID1159580 (chemical genetic matrix, 2015).
The whole screen tested about 5,500 compounds, of which about 2,000 (36%) were called active. Inconclusive results (about 18%) are left out. Rule as the data show it: active = normalized growth mostly below about 0.91 (no sharp cut-off); inconclusive = no clear call, values can overlap the other calls; inactive = mostly above about 0.92. The list shows a part of the results.

Experiment: chemical genetic growth profiling, strain panel (AID 1159580);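 also: tested at 20 µM; growth read once vehicle control cultures reached saturation at 30 °C; 1 = growth at the plate median or of vehicle wells; lower values mean less growth of the strain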
Conditions: S. cerevisiae deletion strains, growth OD
[1] = locus YAL013W, strain DEP1, active compounds read low
[2] = locus YAL040C, strain CLN3, active compounds read low
[3] = locus YCL061C, strain MRC1 (second series), active compounds read low
[4] = locus YDR150W, strain NUM1, active compounds read low
[5] = locus YDR363W, strain ESC2, active compounds read low
[6] = locus YER002W, strain NOP16, active compounds read low
[7] = locus YGR078C, strain PAC10, active compounds read low
[8] = locus YMR307W, strain GAS1, active compounds read low
[9] = locus YNL175C, strain NOP13, active compounds read low
[10] = locus YNL197C, strain WHI3, active compounds read low
[11] = locus YNL224C, strain SQS1, active compounds read low
[12] = locus YNL322C, strain KRE1, active compounds read low
[13] = locus YOR083W, strain WHI5 (second series), active compounds read low
[14] = locus YPL055C, strain LGE1, active compounds read low
[15] = locus YPL241C, strain CIN2, active compounds read low
[16] = locus YJR075W, strain HOC1, active compounds read low
[17] = locus YMR263W, strain SAP30, active compounds read low

Measured: normalized growth

OC[C@H]1O[C@@H](n2cnc3c(N[C@H]4CC5CCC4C5)ncnc32)[C@H](O)[C@@H]1O (stereo partly drawn)
inactive: [1] 1 | [2] 1.02 | [3] 1.01 | [4] 1.01 | [5] 1 | [6] 1.02 | [7] 1.03 | locus YGR229C, strain SMI1, active compounds read low 0.938 | [8] 0.999 | locus YNL128W, strain TEP1, active compounds read low 0.992 | [9] 1.01 | [10] 0.994 | [11] 0.974 | [12] 1.01 | [13] 1.04 | [14] 1.03 | [15] 1.01

CCCn1c(=O)c2[nH]c(C3CCCC3)nc2n(CCCOC(=O)c2ccc(S(=O)(=O)F)cc2)c1=O
inactive: [1] 0.992 | [2] 0.987 | [3] 1.01 | [5] 0.998 | [6] 1 | [7] 1.02 | [16] 0.994 | [17] 0.999 | [9] 1.01 | [10] 1 | [11] 1.01 | [13] 0.995 | [14] 1.01

CCOC(=O)C1C(c2cccnc2)C(C(=O)OCC)C(O)(C(F)(F)F)NC1(O)C(F)(F)F (stereo not drawn)
inactive: [1] 1 | locus YBR229C, strain ROT2, active compounds read low 1 | locus YCL061C, strain MRC1, active compounds read low 1.02 | locus YDL101C, strain DUN1, active compounds read low 1 | [4] 0.985 | locus YEL061C, strain CIN8, active compounds read low 0.985 | [7] 1.01 | locus YHR030C, strain SLT2, active compounds read low 1.01 | locus YHR087W, strain rtc3, active compounds read low 1.01 | locus YJR043C, strain POL32, active compounds read low 0.996 | [16] 1.03 | locus YKL190W, strain CNB1, active compounds read low 1.01 | locus YLR039C, strain RIC1, active compounds read low 1.05 | locus YLR058C, strain SHM2 (second series), active compounds read low 1.01 | locus YLR085C, strain ARP6, active compounds read low 1.01 | locus YLR262C, strain YPT6, active compounds read low 1.02 | locus YML094W, strain GIM5, active compounds read low 0.965 | locus YMR219W, strain ESC1, active compounds read low 1.01 | [17] 1.04 | [8] 0.995 | locus YNL153C, strain GIM3, active compounds read low 1.01 | locus YNL298W, strain CLA4 (second series), active compounds read low 1 | [12] 0.994 | locus YNR030W, strain Alg12, active compounds read low 1 | locus YOL006C, strain TOP1, active compounds read low 0.963 | [14] 1 | [15] 1.02 | locus YPR135W, strain CTF4, active compounds read low 0.982
